In PubChem BioAssay (NCI):
The panel holds about 83,000 compounds, 20% with a hit somewhere; the sample as a whole holds those more often.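 Treatment: one concentration, 48 hours, 96-well format. Scoring: percent growth, with anything below 10 considered active.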 Activity calls are given as the source filed them.

Experiments:
Test in all cases: NCI-60 one-dose screen, 48 h (100 = growth as untreated, 0 = no growth, -100 = all killed)
Conditions in all cases: 10 µM unless noted
SR leukemia = system: SR leukemia
RPMI-8226 leukemia = system: RPMI-8226 leukemia
OVCAR-8 ovarian = system: OVCAR-8 ovarian
OVCAR-5 ovarian = system: OVCAR-5 ovarian
OVCAR-4 ovarian = system: OVCAR-4 ovarian
SK-OV-3 ovarian = system: SK-OV-3 ovarian
IGROV1 ovarian = system: IGROV1 ovarian
OVCAR-3 ovarian = system: OVCAR-3 ovarian
HS 578T breast = system: HS 578T breast
NCI/ADR-RES ovarian = system: NCI/ADR-RES ovarian

Measured: growth

O=c1c2ccccc2sc2c(NCCCNCCO)nc3ccccc3c12
active: SR leukemia -25.9% | RPMI-8226 leukemia -14.8%
inactive: OVCAR-8 ovarian 17.7% | OVCAR-5 ovarian 76.3% | OVCAR-4 ovarian 60.4% | SK-OV-3 ovarian 69.4% | IGROV1 ovarian 27% | OVCAR-3 ovarian 35.2% | HS 578T breast 34%

Cc1cc(SCc2ccc(Cl)cc2Cl)nc(SCc2ccc(Cl)cc2Cl)n1
inactive: SR leukemia 105% | RPMI-8226 leukemia 103% | OVCAR-8 ovarian 104% | OVCAR-5 ovarian 97.8% | OVCAR-4 ovarian 88.2% | SK-OV-3 ovarian 116% | IGROV1 ovarian 99.5% | OVCAR-3 ovarian 102% | HS 578T breast 102% | NCI/ADR-RES ovarian 99.4%

O=C(N/N=C/c1ccccc1O)c1ccccc1O
inactive: SR leukemia 17.1% | RPMI-8226 leukemia 37.4% | OVCAR-8 ovarian 25.1% | OVCAR-5 ovarian 55.3% | OVCAR-4 ovarian 24.3% | SK-OV-3 ovarian 47.7% | IGROV1 ovarian 24.3% | OVCAR-3 ovarian 39.8%

CN1CCN(CC(=O)N(C)c2ccc(N=C(c3ccccc3)c3c(O)[nH]c4ccc(C#N)cc34)cc2)CC1
active: SR leukemia 0.738% | SK-OV-3 ovarian -7.83% | HS 578T breast -2.32%
inactive: RPMI-8226 leukemia 57.6% | OVCAR-8 ovarian 39.1% | OVCAR-5 ovarian 80.1% | OVCAR-4 ovarian 48% | IGROV1 ovarian 31% | OVCAR-3 ovarian 52.2%

Cc1ccc[n+](CC(=O)c2cccc3ccccc23)c1
inactive: SR leukemia 112% | RPMI-8226 leukemia 101% | OVCAR-8 ovarian 114% | OVCAR-5 ovarian 98.6% | OVCAR-4 ovarian 103% | SK-OV-3 ovarian 96.9% | IGROV1 ovarian 96% | OVCAR-3 ovarian 98.6% | HS 578T breast 106% | NCI/ADR-RES ovarian 108%

C/C(=N/NC(=O)Cn1c2ccccc2c2ccncc21)c1cccs1
inactive: SR leukemia 83.3% | RPMI-8226 leukemia 87.4% | OVCAR-8 ovarian 92.8% | OVCAR-5 ovarian 112% | OVCAR-4 ovarian 99.8% | SK-OV-3 ovarian 102% | IGROV1 ovarian 90.6% | OVCAR-3 ovarian 103% | HS 578T breast 91.1% | NCI/ADR-RES ovarian 101%

CCOc1cccc(Nc2nc(N)nc3[nH]c4ccc(O)cc4c23)c1
inactive: SR leukemia 65.7% | RPMI-8226 leukemia 42.4% | OVCAR-8 ovarian 77.6% | OVCAR-5 ovarian 63.1% | OVCAR-4 ovarian 66.3% | SK-OV-3 ovarian 55.9% | IGROV1 ovarian 16.7% | OVCAR-3 ovarian 58.5% | HS 578T breast 58.5% | NCI/ADR-RES ovarian 80.4%

COc1ccccc1S(=O)(=O)Nc1ccc2c3c(cc(-c4cnn(C)c4)nc13)C(=O)N2C
inactive: SR leukemia 46.1% | OVCAR-8 ovarian 47.1% | OVCAR-5 ovarian 54.1% | OVCAR-4 ovarian 51% | SK-OV-3 ovarian 14.8% | IGROV1 ovarian 18.4% | OVCAR-3 ovarian 34.1% | HS 578T breast 23.8%
active: RPMI-8226 leukemia -4.77%

O=[N+]([O-])c1ccc(NS(=O)(=O)c2ccccc2)c2ccccc12
inactive: SR leukemia 51.6% | RPMI-8226 leukemia 11.7% | OVCAR-8 ovarian 63.1% | OVCAR-5 ovarian 84.4% | OVCAR-4 ovarian 40.6% | SK-OV-3 ovarian 34.7% | IGROV1 ovarian 30.2% | OVCAR-3 ovarian 25.5% | HS 578T breast 48% | NCI/ADR-RES ovarian 51%

CC1OC(n2c3ccccc3c3c4c(c5c6ccccc6[nH]c5c32)C(=O)N(CCN[C@@H]2CCC[C@H]2N)C4=O)CC(O)C1O (stereo not given in full)
active: SR leukemia -19.1% | RPMI-8226 leukemia -5.48%
inactive: OVCAR-8 ovarian 18% | OVCAR-5 ovarian 49.2% | OVCAR-4 ovarian 24.7% | SK-OV-3 ovarian 20.1% | IGROV1 ovarian 22.7% | OVCAR-3 ovarian 27.7% | HS 578T breast 30% | NCI/ADR-RES ovarian 77.6%

CSc1nc(N)nc2c1ncn2C
inactive: SR leukemia 91.7% | RPMI-8226 leukemia 96.4% | OVCAR-8 ovarian 106% | OVCAR-5 ovarian 100% | OVCAR-4 ovarian 103% | SK-OV-3 ovarian 90.4% | IGROV1 ovarian 106% | OVCAR-3 ovarian 100% | HS 578T breast 106% | NCI/ADR-RES ovarian 98.8%

OC[C@@H](O)C(O[C@@H]1O[C@H](CO)[C@H](O)[C@H](O)[C@H]1O)[C@H](O)[C@@H](O)CO (stereo not given in full)
inactive: SR leukemia 87.4% | RPMI-8226 leukemia 103% | OVCAR-8 ovarian 98.6% | OVCAR-5 ovarian 91.8% | OVCAR-4 ovarian 106% | SK-OV-3 ovarian 99.5% | IGROV1 ovarian 95.9% | OVCAR-3 ovarian 103% | HS 578T breast 129% | NCI/ADR-RES ovarian 95.4%

Cc1cc(C)c(O)c(C(=O)CC(Br)C(=O)O)c1 (stereo not given)
inactive: SR leukemia 78.3% | RPMI-8226 leukemia 35.8% | OVCAR-8 ovarian 105% | OVCAR-5 ovarian 106% | OVCAR-4 ovarian 106% | SK-OV-3 ovarian 103% | IGROV1 ovarian 106% | OVCAR-3 ovarian 108% | HS 578T breast 107% | NCI/ADR-RES ovarian 103%

Nc1nc(-c2cc3c(cc2Cl)NC(=O)/C3=C/c2ccc(Cl)cc2)cs1
inactive: SR leukemia 13.8% | RPMI-8226 leukemia 31.9% | OVCAR-8 ovarian 50.8% | OVCAR-5 ovarian 92% | OVCAR-4 ovarian 48.6% | SK-OV-3 ovarian 71.8% | IGROV1 ovarian 34.9% | OVCAR-3 ovarian 32.8% | HS 578T breast 48.1% | NCI/ADR-RES ovarian 74.5%

O=C(O)c1cccc(S(=O)(=O)c2ccccc2)c1
inactive: SR leukemia 97.1% | RPMI-8226 leukemia 103% | OVCAR-8 ovarian 112% | OVCAR-5 ovarian 99% | OVCAR-4 ovarian 102% | SK-OV-3 ovarian 116% | IGROV1 ovarian 100% | OVCAR-3 ovarian 107% | HS 578T breast 91.6% | NCI/ADR-RES ovarian 104%

O=C(O)c1cccc2oc(-c3ccccc3O)nc12
inactive: SR leukemia 47.6% | RPMI-8226 leukemia 50.4% | OVCAR-8 ovarian 31.9% | OVCAR-5 ovarian 74.7% | OVCAR-4 ovarian 20.8% | SK-OV-3 ovarian 58.4% | IGROV1 ovarian 60.5% | OVCAR-3 ovarian 15.5% | HS 578T breast 80.4% | NCI/ADR-RES ovarian 19.8%

Cc1ccc2[nH]c3nc4cccnc4c(C)c3c2c1
active: SR leukemia 2.59%
inactive: RPMI-8226 leukemia 69.6% | OVCAR-8 ovarian 88.3% | OVCAR-5 ovarian 59.6% | OVCAR-4 ovarian 87.1% | SK-OV-3 ovarian 88% | IGROV1 ovarian 85.8% | OVCAR-3 ovarian 99.8% | HS 578T breast 93.2% | NCI/ADR-RES ovarian 83.2%

Nc1ncnc2c1c(-c1ccc(Oc3ccccc3)cc1)nn2C[C@H]1SSC[C@H]1O
active: SR leukemia -40% | SK-OV-3 ovarian -20.8% | IGROV1 ovarian -26.5% | OVCAR-3 ovarian -9.53%
inactive: RPMI-8226 leukemia 42.8% | OVCAR-8 ovarian 20.5% | OVCAR-5 ovarian 64.1% | OVCAR-4 ovarian 25.6% | HS 578T breast 21.6% | NCI/ADR-RES ovarian 22.4%

CCOC(=O)C1CSC(C)(C(=O)OCC)N1 (stereo not given)
inactive: SR leukemia 97.3% | RPMI-8226 leukemia 96.3% | OVCAR-8 ovarian 110% | OVCAR-5 ovarian 98.2% | OVCAR-4 ovarian 109% | SK-OV-3 ovarian 91.7% | IGROV1 ovarian 104% | OVCAR-3 ovarian 100% | HS 578T breast 112% | NCI/ADR-RES ovarian 101%

C=C1C(=O)O[C@H]2[C@H]1CC/C(COC(=O)CCCC(=O)OC/C1=C/CC[C@@]3(C)O[C@H]3[C@H]3OC(=O)C(=C)[C@@H]3CC1)=C\CC[C@@]1(C)O[C@@H]21
active: SR leukemia 0.324% | RPMI-8226 leukemia -9.1% | OVCAR-8 ovarian -9.93% | OVCAR-5 ovarian 2.2% | OVCAR-3 ovarian -46.6%
inactive: OVCAR-4 ovarian 49.2% | SK-OV-3 ovarian 74.5% | IGROV1 ovarian 13.4% | HS 578T breast 47.1% | NCI/ADR-RES ovarian 83.1%

CC(C)(C)OC(=O)N1CC(Cn2cc(C(F)(F)F)c3c(Cl)ncnc32)C1
inactive: OVCAR-5 ovarian 112% | OVCAR-4 ovarian 81.6% | NCI/ADR-RES ovarian 77.7%
active: SR leukemia -60.9% | RPMI-8226 leukemia -48.4% | OVCAR-8 ovarian -72.4% | SK-OV-3 ovarian -24.4% | IGROV1 ovarian -79.1% | OVCAR-3 ovarian -49.9% | HS 578T breast -9.74%

Cc1ccc(=O)n(-c2ccc(Br)cc2F)c1
inactive: SR leukemia 108% | RPMI-8226 leukemia 101% | OVCAR-8 ovarian 99% | OVCAR-5 ovarian 105% | OVCAR-4 ovarian 97.3% | SK-OV-3 ovarian 90.4% | IGROV1 ovarian 97.6% | OVCAR-3 ovarian 109% | HS 578T breast 100% | NCI/ADR-RES ovarian 104%

O[C@@H]1CCO[C@H](c2ccc3ccccc3c2)C1
inactive: SR leukemia 95.7% | RPMI-8226 leukemia 96.4% | OVCAR-8 ovarian 106% | OVCAR-5 ovarian 110% | OVCAR-4 ovarian 105% | SK-OV-3 ovarian 108% | IGROV1 ovarian 107% | OVCAR-3 ovarian 106% | HS 578T breast 100% | NCI/ADR-RES ovarian 106%

COc1cc(/C=C/C(=O)N2CCC=CC2=O)cc(OC)c1OC
inactive: SR leukemia 10.3% | OVCAR-5 ovarian 86.6% | OVCAR-4 ovarian 48.8% | SK-OV-3 ovarian 105% | IGROV1 ovarian 30.9% | OVCAR-3 ovarian 18.5% | HS 578T breast 84.5% | NCI/ADR-RES ovarian 67.2%
active: RPMI-8226 leukemia -11.3% | OVCAR-8 ovarian 4.06%

COc1cc(C(=O)NNC(=O)c2ccccc2C(=O)O)cc(OC)c1OC
inactive: RPMI-8226 leukemia 10.8% | OVCAR-8 ovarian 39.5% | OVCAR-5 ovarian 84.5% | OVCAR-4 ovarian 77.7% | SK-OV-3 ovarian 52% | IGROV1 ovarian 50.2% | OVCAR-3 ovarian 29% | HS 578T breast 67.8% | NCI/ADR-RES ovarian 37.7%
active: SR leukemia -10.9%

NS(=O)(=O)c1ccc(Nc2nc(O)c(/C=C3\C=Nc4ccccc43)s2)cc1
inactive: SR leukemia 99.2% | RPMI-8226 leukemia 95% | OVCAR-8 ovarian 94.5% | OVCAR-5 ovarian 111% | OVCAR-4 ovarian 125% | SK-OV-3 ovarian 102% | IGROV1 ovarian 92.5% | OVCAR-3 ovarian 102% | HS 578T breast 87.5% | NCI/ADR-RES ovarian 101%

C=C1C(=O)O[C@H]2[C@H]1CC/C(COC(=O)n1ccnc1C)=C\CC[C@@]1(C)O[C@@H]21
inactive: SR leukemia 86.6% | RPMI-8226 leukemia 100% | OVCAR-8 ovarian 91.4% | OVCAR-5 ovarian 101% | OVCAR-4 ovarian 99.3% | SK-OV-3 ovarian 85.4% | IGROV1 ovarian 97.7% | OVCAR-3 ovarian 73.7% | HS 578T breast 98% | NCI/ADR-RES ovarian 96.3%
